Source: PubChem (National Center for Advancing Translational Sciences (NCATS))
Compounds with a hit are over-represented: about 11% of the library has one in this group of screens.
HPGD inh: qHTS Assay for Inhibitors of HPGD (15-Hydroxyprostaglandin Dehydrogenase). 15-hydroxyprostaglandin dehydrogenase [NAD(+)] (Homo sapiens), P15428. purified HPGD, NADH fluorescence kinetic, PGE2 substrate. Potency, µM, most hits filed as inhibitors. hit rate 4.3% among 150,000
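20 nM HPGD preincubated 15 min at room temperature with compound in 50 mM Tris-HCl pH 8, 0.01% Tween 20. Started with 1 mM NAD+ and 30 uM prostaglandin E2; NADH fluorescence (360/450 nm) read 5 times over 30-s intervals, last minus first.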
ALDH1A1 block: qHTS Assay for Inhibitors of Aldehyde Dehydrogenase 1 (ALDH1A1); Purified ALDH1A1, NADH fluorescence, propionaldehyde substrate; Potency, µM (doses to about 75.3 µM), actives largely listed as inhibitors; hit rate 7.3% among 220,000; AID 1030, 2008
Target sequence (P00352 whole entry, looked up): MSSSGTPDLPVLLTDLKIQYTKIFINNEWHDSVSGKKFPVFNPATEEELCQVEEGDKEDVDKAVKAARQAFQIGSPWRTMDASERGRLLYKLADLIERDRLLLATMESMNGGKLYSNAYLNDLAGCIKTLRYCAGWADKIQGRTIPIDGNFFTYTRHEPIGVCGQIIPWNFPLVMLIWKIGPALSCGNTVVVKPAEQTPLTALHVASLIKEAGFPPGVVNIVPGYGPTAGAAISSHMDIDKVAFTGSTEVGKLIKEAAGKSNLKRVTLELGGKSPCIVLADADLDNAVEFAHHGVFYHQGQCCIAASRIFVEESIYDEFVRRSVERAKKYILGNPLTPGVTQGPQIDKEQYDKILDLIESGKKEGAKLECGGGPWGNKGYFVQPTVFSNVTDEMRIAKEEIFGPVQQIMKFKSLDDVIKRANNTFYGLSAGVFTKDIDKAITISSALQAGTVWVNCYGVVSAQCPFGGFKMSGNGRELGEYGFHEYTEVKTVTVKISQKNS
PNC inhibitor: High Content Assay for Compounds that inhibit the Assembly of the Perinucleolar Compartment; PC3M PTB-GFP, PNC prevalence imaging, 16 h; stronger effect = lower value; activity change (PNC), negative = inhibition, % at 10 µM; hit rate 3.1% among 140,000;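 active = readout at or below -70, meaning at least 70% loss of cells showing the perinucleolar compartment, a nuclear body marking cancer cells; inconclusive = readout between -30 and a set limit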
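PC3M cells stably expressing PTB-GFP, 750–1000 cells/well, treated 16 h at 37 °C with compound (23 nl of library stock), in duplicate. After paraformaldehyde fixation and Hoechst stain, imaged at 20x; PNC prevalence scored by image analysis.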
Hits are given with their value; 0 = inactive; ? = inconclusive; - = not tested or not shown; [ ] = another dose, or the depositor's remark. Unless noted, calls follow the shape of the dose curve; as a rule, active = well fitted inhibition curve with a large enough effect (not every such curve was filed as active); inconclusive = small, poorly fitted or top-dose-only effect, or another doubt; inactive = no such curve, though single readings can be large or run the other way.

SMILES	HPGD inh	ALDH1A1 block	PNC inhibitor
CC(C)(C)OC(=O)N/N=C/c1ccc(N2CCOCC2)s1	0	0	?
O=C(O)CCC(=O)NNc1nc2ccccc2nc1-c1ccccc1	-	0	-
COc1ccc2[nH]cc(CCNc3cc(-c4ccccc4Cl)ncn3)c2c1	-	0	-
CCOC(=O)C1=C(C)NC(=O)C1CC(=O)O (stereo unspecified)	0	0	0
CC(=O)c1ccc(N(C)C)c2c(N(C)C)cccc12	0	0	0
O=S(=O)(Nc1nc2ccccc2nc1NCc1ccco1)c1cccs1	0	0	0
COc1ccc(-c2cc(-c3n[nH]c(=S)n3-c3ccccc3OC)[nH]n2)cc1	11µM	?	0
O=C(CN1C(=O)COc2ccc(Cl)cc21)N1CCc2ccccc21	0	0	0
COC(=O)c1c(NC(=O)Cc2cccs2)sc(C(=O)N2CCCCC2)c1C	15.8µM	4.47µM	0
CCCCNC(=O)CSc1cc(=O)n(C)c2ccccc12	14µM	0	0
O=C(COC(=O)Cn1cnc2ccccc21)NCCc1ccc(Cl)cc1	0	13µM	?
CCOc1ccc(NC(=O)CN2C(=O)C3CC=CCC3C2=O)cc1 (stereo unspecified)	0	0	0
CCc1nnc(NC(=O)CSc2nnc(COc3ccccc3)n2Cc2ccccc2)s1	0	0	0
CCOC(=O)c1c(NC(=O)c2ccccc2N(C)S(=O)(=O)c2ccccc2)sc2c1CCCC2	?	?	0
O=C(CSc1nnc2scc(-c3ccc(Cl)cc3)n12)NCc1ccc2c(c1)OCO2	0	0	-85.5
c1ccc(CC2CCN(Cc3ccccn3)CC2)cc1	-	0	-
O=C1COC(c2ccccc2O)=NN1CCCN1CCCC1	0	0[13.5 µM]	-
Cc1ccc(C(=O)N2CCN(Cc3ccc4c(c3)OCO4)CC2)cc1[N+](=O)[O-]	-	13µM	-
Cc1c(C(=O)N/N=C/c2ccc(Cl)cc2)[nH]c2ccc(Cl)cc12	0	0	-112
COc1ccccc1C(=O)C1CCCN(C(=O)c2ccc3c(c2)OCCO3)C1 (stereo unspecified)	-	0	-
O=[N+]([O-])c1cccc(-c2cn(-c3ccccc3)c(=S)[nH]2)c1	-	0	-
O=C(Nc1cccnc1)c1ccc(-c2cc(Cl)ccc2Cl)o1	-	0	-
Cc1ccc(OCC(=O)NCC(=O)Nc2ccc(F)c(F)c2F)c([N+](=O)[O-])n1	0	0	?
Cc1cc(C)nc(-n2nc(C)cc2NC(=O)CNC2CCCCC2)n1	0	?	0
CCOCCCNC(=O)COc1ccc(OC)cc1	0	?	0
SMILES	HPGD inh	ALDH1A1 block	PNC inhibitor
O=C(CN1CCOCC1)N/N=C/c1ccc(-c2cccc(Cl)c2Cl)o1	-	0	-
O=C(Nc1ccc2c(c1)OCO2)c1ccc2c(c1)OCO2	0	?	?
COc1ccc(-c2ccccc2C2NC(C(=O)O)CCC2C)cc1 (stereo unspecified)	-	0[13.5 µM]	-
COc1ccc(-n2sc3c(c2=S)-c2cc(OC)ccc2NC3(C)C)cc1	0	32µM	0
Cc1cc(-n2c(C)cc(C(=O)CSc3nnnn3-c3ccc(Cl)cc3)c2C)no1	0	0	-100.0
Cc1cc(NC(=O)c2ccc(Cl)cc2Cl)n(CCC#N)n1	-	0	-
C/C(=N\N1CCN(C)CC1)c1ccc(OC(F)F)cc1	-	0	-
COc1ccc(CC(=O)NCc2nnc(SCC(=O)c3ccc(OC)cc3)n2C)cc1	-	0	-
O=C(Nc1ccc(SC(F)(F)F)cc1)c1ccccn1	-	0	-
COc1ccc(NC2CS(=O)(=O)CC2NCc2ccccc2)cc1 (stereo unspecified)	0	0	-116
Fc1cccc(/C=C2\CCCC3=C2NC(=S)NC3c2cccc(F)c2)c1 (stereo unspecified)	-	0.79µM	-
O=[N+]([O-])c1ccc(C[n+]2ccc(Cc3ccccc3)cc2)cc1	-	25.1µM	-
Cc1ccc(Oc2ncccc2/C=N/OCc2ccc(Cl)c(Cl)c2)cc1	0	0	0
COCCn1c(SCC(=O)NNC(=O)c2ccccc2)nc2ccccc2c1=O	-	0	?
Cc1nc2ccccc2c2c1C(=O)N(C1CCCCCCC1)C2=O	0	0	?
O=C(NC1(C(=O)O)CCCC1)c1ccccc1	0	0[13.5 µM]	-
CS(=O)(=O)N(CC(=O)Nc1ccc2c(c1)OCO2)c1ccc2c(c1)OCO2	0	0	0
COc1ccc(C=O)cc1OS(=O)(=O)c1ccccc1[N+](=O)[O-]	20µM	0	?
COc1cccc(C(=O)NCc2ccccc2OC)c1	?	0	0
COc1ccc([C@@H]2[C@H]3C(=O)N(c4cccc(C(F)(F)F)c4)C(=O)[C@H]3ON2C)cc1	0	14.1µM	0
